HCV inh: qHTS Assay for Inhibitors of Hepatitis C Virus (HCV); Potency, µM (titrated, usually from 41.8 µM), without a hit: at the top dose activity change, negative = inhibition, actives largely listed as inhibitors; 3.4% of 340,000 active; Huh7.5.1 HCVcc-Cre infection, luciferase reporter, 44 h; active = well fitted inhibition curve with a large enough effect; inconclusive = small, poorly fitted or top-dose-only effect, or another doubt; inactive = no such curve, though single readings can be large or run the other way; also: potency is read from the fitted curve at half-maximal effect; % is scaled to controls: 0 for no effect and ±100 for the full control effect
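After 44 h co-culture of compound, cells and HCVcc-Cre (~0.5 moi), substrate is added for 15 min at room temperature and luciferase measured over 15 sec. Cells were seeded at 1,000/well and pre-cultured 4 h.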
CHX counter: Cycloheximide Counterscreen for Small Molecule Inhibitors of Shiga Toxin | 12% of 300,000 active | max response, % | cell reporter, cycloheximide protein synthesis inhibition counterscreen; in the data active = max response mostly above about 13%, no sharp cut-off; inactive = mostly below about 14%; also: read at 38.3 µM for the half of the compounds with a filed dose; 0% is about no effect
FMDV inh: High Throughput Screening for Foot and Mouth Disease Virus Antivirals; Potency, µM (series often up to 57.9 µM), without a hit: at the top dose activity change, negative = inhibition, hits mostly inhibitors; 1.2% of 410,000 active; AID 1159524, 2015; FMDV antiviral cell-based qHTS; calls by dose curve; tested in HEK293T cells; also: read-out not given here; potency is read from the fitted curve at half-maximal effect; % is scaled to controls: 0 for no effect and ±100 for the full control effect; nearly all actives have a fitted effect of over 45% in size
Marburg entry inh: qHTS for inhibitors of binding or entry into cells for Marburg Virus | Potency, µM (titrated, usually from 37.8 µM), without a hit: at the top dose activity change, negative = inhibition, usual class: inhibitors | Marburg virus pseudotyped entry inhibition, cell reporter | 1.8% of 300,000 active; calls by dose curve; tested in HEK293 cells; also: potency is read from the fitted curve at half-maximal effect; % is scaled to controls: 0 for no effect and ±100 for the full control effect
Lassa entry inh: qHTS for Inhibitors of binding or entry into cells for Lassa Virus; AID 540256, 2011; 1.2% of 300,000 active; Lassa virus pseudotype entry inhibition, cell reporter; Potency, µM (highest dose often 37.9 µM), for inactives: at the highest dose activity change, negative = inhibition, most hits filed as inhibitors; calls by dose curve; tested in HEK293 cells; also: potency is read from the fitted curve at half-maximal effect; % is scaled to controls: 0 for no effect and ±100 for the full control effect; nearly all actives have a fitted effect of over 50% in size
Shiga toxin inh: A qHTS for Small Molecule Inhibitors of Shiga Toxin. Vero cells, Shiga toxin protein synthesis inhibition reporter. inhibition, % at 38.7 µM. 9.2% of 290,000 active; in the data active = inhibition mostly above about 28%, no sharp cut-off; inactive = mostly below about 43%; also: 0% is about no effect
Numbers without * were called inactive; ? = inconclusive; . = not tested or not shown; ! = not active in a repeat; [ ] = another dose, or the depositor's remark. Only some compounds are listed: those with a hit (about 13% of all), similar ones and a draw of the others.

SMILES	HCV inh	CHX counter	FMDV inh	Marburg entry inh	Lassa entry inh	Shiga toxin inh
COc1nc2ccccc2c(=O)n1-c1ccc(Cl)cc1	3.4%	-1.3	-7.3%	10.4%	?	11.6
O=C(NC(=S)Nc1cccnc1)c1ccccc1	?	27.8*	63.8%	?	.	70.9*
C/C(=N\NC(=S)NCCc1ccccc1)c1cccs1	?	17.2*	-7.8%	3.5%	-25.8%	23.5
O=C(COC(=O)CNC(=O)C1CCCCC1)Nc1ccc2c(c1)OCCO2	15.8%	26.3*	8.0%	7.7%	?	43.2
CC(=O)Nc1ccc(S(=O)(=O)N/N=C/c2ccc(C)s2)cc1	7.6%	47.8*	207.4%	-0.8%	?	73.5*
CCC(=O)N1CCc2cc(S(=O)(=O)NCCC(=O)NC3CCCc4ccccc43)ccc21 (centres undefined)	3.1%	1.1	-8.8%	5.6%	0.0%	-9.6
Cc1nn(CC(=O)c2ccc(Cl)s2)c(C)c1[N+](=O)[O-]	19.1%	18.0	38.3%	?	-7.7%	19.6
COc1ccccc1CC(=O)Nc1sc2c(c1C(N)=O)CCCC2	20µM*	-2.0	-14.2%	-19.7%[46.1 µM]	?	-6.3
Cc1ccccc1NC1=C(Cl)C(=O)N(C2CCCCC2)C1=O	11.9%	12.7*	-25.2%	-20.9%	15.6%	13.7
COc1ccccc1Nc1nc(-c2sc(NC(=O)c3ccco3)nc2C)cs1	?	-1.5	5.7%	.	.	12.0
CC/C(=N\NC(=O)c1ccccc1)c1c(O)n(C2CCCCC2)c(=O)[nH]c1=O	12.2%	33.8*	-20.0%	.	.	50.9*
COc1cc(/C=N/N=C2/NC(=O)C(c3ccccc3)S2)ccc1O (centres undefined)	8.2%	5.7	29.1%	14.9%	4.47µM*	-1.9
COc1ccc(-c2cc3c(=O)n(CC(=O)NCc4ccc(Cl)cc4)ncn3n2)cc1	14.5%	3.6	14.1%	.	.	13.8
CC(CN1CCN(CC(C)C(=O)c2ccccc2)CC1)C(=O)c1ccccc1 (centres undefined)	-11.0%	.	-6.5%	0.6%	?	.
O=C(CSc1nncn1-c1ccccc1)Nc1c(F)cccc1F	18.5%	-5.0	14.4%	2.2%[46.1 µM]	1.7%	4.5
CCOC(=O)[C@]12Cc3cc(OC)ccc3[C@H]1N(Cc1ccccc1)C(=O)c1cc(F)c(F)cc12	-16.3%[8.37 µM]	.	-18.1%	.	.	.
CC(C)(C)c1ccc(C(=O)NCC(=O)OCC(=O)Nc2ccccc2[N+](=O)[O-])cc1	19.5%	40.6*	-20.0%	7.7%	-0.9%	44.8*
O=C(C1CCCN(S(=O)(=O)c2cccc3nsnc23)C1)N1CCN(c2ccccc2Cl)CC1 (centres undefined)	.	.	25.1µM*	3.98µM*	?	.
CCc1nonc1NC(=O)c1oc2ccc(F)cc2c1C	20.1%	18.3*	15.4%	14.3%[46.1 µM]	?	30.6
Cc1cccnc1NC(=O)c1cccc(S(=O)(=O)N2CCCc3ccccc32)c1	-24.6%	26.3*	-24.8%	-8.7%	-15.1%	18.9
CCn1cnc2cc(NCc3ccc(OC)cc3)ccc21	14.0%	27.5	20.9%	?	18.1%	45.5
CCOCc1c(C(=O)Nc2ccc3nc(N4CCOCC4)sc3c2)oc2ccccc12	?	.	20µM*	?	?	.
O=C(CNc1cccc(Cl)c1)c1ccc(Br)cc1	3.3%	12.1	57.6%	.	.	8.1
C=CCn1c(SCC(=O)c2ccc(O)c(O)c2)nnc1-c1cccc(Cl)c1	3.98µM*	.	-27.3%	.	.	.
Cc1nc2c(C)cccc2cc1C(=O)N/N=C/c1ccc(N(C)C)cc1	?	-0.9	-12.6%	?	?	-14.9
SMILES	HCV inh	CHX counter	FMDV inh	Marburg entry inh	Lassa entry inh	Shiga toxin inh
C=CC[C@H](CC(=O)N(CCO)Cc1ccccc1)C(=O)N[C@H](COC(=O)[C@H](CC=C)CC(=O)OC(C)(C)C)Cc1ccccc1	11.2µM*	.	0.0%	.	.	.
Cc1cc2oc(C(=O)N3CCN(CCc4ccccn4)CC3)c(C)c2cc1C	10.0%	-2.2	-8.6%	.	.	-6.5
COc1ccc(NC(=O)/C(C#N)=C/c2cc(C)n(-c3ccc(N4CCOCC4)c([N+](=O)[O-])c3)c2C)cc1	?	-2.6	3.98µM*	-15.1%	?	-19.9
Cc1ccc(S(=O)(=O)C(CNC(=O)c2ccc(F)c(F)c2)c2ccco2)cc1 (centres undefined)	.	.	4.3%	.	-25.9%[46.1 µM]	.
CCN1C[C@@H]2[C@@H]3C(=O)N(Cc4ccccc4)C(=O)[C@@H]3[C@](Cc3ccccc3)(C1=O)N2C(=O)c1ccc(Cl)c(Cl)c1	3.8%	.	-23.3%	.	.	.
Cc1nc2cc(NC(=O)C3COc4ccccc4O3)ccc2s1 (centres undefined)	11.0%	60.6*	23.1%	11.2%[46.1 µM]	-2.9%[46.1 µM]	54.2*
CCc1ccc(-c2nc(CS(=O)CC(=O)NC3CC3)c(C)o2)cc1 (centres undefined)	3.1%	10.3	20.0%	.	.	12.1
CCN(CC)c1ccc(NC(=O)CSc2nc(C3CC3)nc3ccccc23)cc1C	?	-5.0	-11.1%	4.47µM*	?	7.8
CCOc1ccc(C2C(C(=O)Nc3ccc(OC)cc3)=C(C)Nc3nc(CCCO)nn32)cc1 (centres undefined)	.	.	-4.2%	.	?	.
O=C(NCCc1ccc(F)cc1)Nc1ccccc1Cl	-14.1%	25.9*	3.2%	0.3%[46.1 µM]	5.7%[46.1 µM]	55.1*
O=[N+]([O-])c1cc(CN2CCOCC2)c2cccnc2c1O	0.1%	10.2	-6.7%	-20.8%[46.1 µM]	-28.8%	5.6
O=C(CN1C(=O)S/C(=C\C=C\c2ccccc2)C1=O)NC1CCS(=O)(=O)C1 (centres undefined)	-5.7%	48.2*	11.2%	.	.	46.2*
COc1ccccc1/C=C/C=N/N1CCN(Cc2ccccc2)CC1	25.9%	12.5*	3.2%	-0.4%	11.7%	-6.2
CCOC(=O)Cc1csc(NC(=O)CSc2nnc(-c3ccncc3)o2)n1	?	-2.5	-18.5%	-15.1%[46.1 µM]	11.0%[46.1 µM]	3.3
CC(=O)C1=C(O)C(=O)N(c2ccc(O)cc2)C1c1ccc([N+](=O)[O-])cc1 (centres undefined)	25.9%	-5.0	-13.2%	1.1%[46.1 µM]	-1.8%[46.1 µM]	17.3
COc1cc(/C=N/NC(=O)c2cccc(S(=O)(=O)N3CCOCC3)c2)cc(OC)c1O	-10.0%	9.1	-25.9%	-0.5%[46.1 µM]	-4.0%[46.1 µM]	-3.4
Cc1cc(OCCCn2ccnc2)ccc1[N+](=O)[O-]	-9.3%	1.5	-3.3%	15.0%[46.1 µM]	16.9%[46.1 µM]	-22.0
COC(=O)Cc1ccc(OCc2ccc(Cl)nc2)cc1	-17.0%	37.4*	12.9%	-5.7%[46.1 µM]	?	51.7*
O=C(N/N=C/c1ccc(Cl)cc1)C1CC12CCC2 (centres undefined)	-4.5%	52.7*	52.8%	18.3%[46.1 µM]	?	132.5*
NC(=O)c1ccccc1NC(=O)CCc1ccccc1	-3.9%	28.5*	47.1%	18.0%	?	52.3
O=C(Nc1nc2ccccc2s1)c1cccc(S(=O)(=O)N2CCc3ccccc32)c1	?	14.1*	-19.2%	?	-2.6%	21.3
CC(C)NC(=O)NC(=O)COC(=O)CCCSc1nc2ccccc2s1	9.4%	-1.5	-11.9%	?	-2.6%[46.1 µM]	-7.2
CCCOc1ccc(C(=O)NCC(c2ccco2)N(C)C)cc1 (centres undefined)	-13.0%	15.6*	5.5%	?	12.9%	21.4
Cc1ccc2[nH]c(O)c(N=O)c2c1	6.3%	10.5	-12.6%	2.0%[46.1 µM]	1.2%[46.1 µM]	19.2
C=CCn1c(NCc2ccc(OC)cc2O)nc2ccccc21	?	32.7*	49.1%	.	.	22.7*
CCc1sc(C(=O)N(CCCOC)c2c(N)n(CC(C)C)c(=O)[nH]c2=O)cc1C	5.9%	.	-16.9%	2.5%	-0.8%	.
CC(C)(C)C(=O)c1cn(CC(=O)O)c2ccccc12	10µM*	-2.4	6.6%	18.6%[46.1 µM]	?	18.7
Cc1cc(C)c2c(n1)nn1c(NCCCn3ccnc3)cc(C)nc21	3.8%	-5.3	.	.	.	3.2
CC(C)CC1OC(C)CC2=C1C(=O)OC(C)(C)O2 (centres undefined)	.	.	0.0%	.	.	.
CCN1CCN(C(=O)c2cccc(OC3CCN(S(=O)(=O)N(C)C)CC3)c2)CC1	3.3%	27.0*	6.6%	19.4%	12.7%	16.2

High-throughput results: PubChem, National Center for Advancing Translational Sciences (NCATS)
